Assay results published in PubChem BioAssay (Tox21).
Records with an inconclusive call do not appear. Activity calls are given as the source filed them. Unless noted, calls come from the whole dose curve; as a rule, active = well fitted curve in the direction sought with a large enough effect in the repeat runs; inconclusive = weak or mixed curves; inactive = no such curve, though single readings can be large; an effect the other way counts as inactive or inconclusive.

Columns and labels:
[1] = qHTS assay to identify small molecule antagonists of the glucocorticoid receptor (GR) signaling pathway - cell viability counter screen (AID 720693); note: nearly all actives have a fitted effect of over 55% in size
[2] = qHTS assay for identifying genotoxic compounds that show differential cytotoxicity against isogenic chicken DT40 cell lines with known DNA damage response pathways - wild type cell line (AID 743012); note: nearly all actives have a fitted effect of over 60% in size
Method in brief: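 Cytotoxicity in repair-proficient parental chicken DT40 cells serves as the comparator for Rad54/Ku70- and Rev3-deficient lines. Cells were exposed to compounds for 40 h at 37 C/5% CO2, and ATP-based luminescence (CellTiter-Glo) measured viability.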

[3] = qHTS assay for identifying genotoxic compounds that show differential cytotoxicity against isogenic chicken DT40 cell lines with known DNA damage response pathways - Rev3 mutant cell line (AID 743014); note: nearly all actives have a fitted effect of over 55% in size
[4] = qHTS assay for identifying genotoxic compounds that show differential cytotoxicity against isogenic chicken DT40 cell lines with known DNA damage response pathways - Rad54/Ku70 mutant cell line (AID 743015); note: nearly all actives have a fitted effect of over 60% in size
[5] = qHTS assay to identify small molecule antagonists of the androgen receptor (AR) signaling pathway - cell viability counter screen (AID 743033; note: nearly all actives have a fitted effect of over 45% in size)
[6] = qHTS assay to identify small molecule antagonists of the androgen receptor (AR) signaling pathway using the MDA cell line - cell viability counter screen (AID 743041; note: nearly all actives have a fitted effect of over 45% in size)
Method in brief: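 Cytotoxicity counter screen: MDA-kb2 AR-luc cells, compound + R1881, 16 h, 37C, 0% CO2; CellTiter-Fluor added at 15.5 h, fluorescence read after 30 min.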

[7] = qHTS assay to identify small molecule antagonists of the thyroid receptor (TR) signaling pathway - cell viability counter screen (AID 743064); note: nearly all actives have a fitted effect of over 50% in size
Method in brief: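 GH3.TRE-Luc rat pituitary cells carrying a TRE-luciferase reporter were treated with compound plus 1 nM T3 (final) for 23.5 h at 37 °C. Viability was then read in the same wells by CellTiter-Fluor fluorescence after a further 30 min.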

[8] = qHTS assay to identify small molecule antagonists of the thyroid receptor (TR) signaling pathway (AID 743065); note: series mostly up to about 70 µM; nearly all actives have a fitted effect of over 55% in size
Method in brief: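 GH3.TRE-Luc rat pituitary cells (two TREs driving luciferase) were dosed with compound, then stimulated with 1 nM T3 (final) for 23.5 h at 37 C. ONE-Glo luminescence was the read-out, with CellTiter-Fluor fluorescence as the cytotoxicity counter-screen.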

[9] = test system: thyroid hormone receptor (rat, GH3 cells); experiment: qHTS assay to identify small molecule agonists of the thyroid receptor (TR) signaling pathway (AID 743066; calls by dose curve)
[10] = target: Estrogen receptor (Homo sapiens) (UniProt P03372); experiment: qHTS assay to identify small molecule antagonists of the estrogen receptor alpha (ER-alpha) signaling pathway (AID 743069; active = well fitted curve in the direction sought with a large enough effect in the signal ratio in the repeat runs, not every such curve was filed as active; the % refers to the signal ratio)
Method in brief: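 Beta-lactamase FRET fluorescence is read after 2 hr at room temperature with LiveBLAzer B/G substrate. Before that, ER-alpha-bla HEK293 cells sit 4 hr after plating, then receive compound plus 17beta-estradiol and incubate 18 hr at 37C.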

[11] = qHTS assay to identify small molecule antagonists of the estrogen receptor alpha (ER-alpha) signaling pathway - cell viability counter screen (AID 743074; calls by dose curve;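 note: HEK293 cells carrying ER-alpha-UAS-bla reporter stimulated with 17beta-estradiol; nearly all actives have a fitted effect of over 45% in size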)
[12] = target: Estrogen receptor (Homo sapiens) (UniProt P03372); experiment: qHTS assay to identify small molecule agonists of the estrogen receptor alpha (ER-alpha) signaling pathway (AID 743075; calls by dose curve;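 note: HEK293 GripTite cells with ER-alpha and UAS-driven beta-lactamase reporter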)
[13] = target: Estrogen receptor (Homo sapiens) (UniProt P03372); experiment: qHTS assay to identify small molecule agonists of the estrogen receptor alpha (ER-alpha) signaling pathway using the BG1 cell line (AID 743079); note: nearly all actives have a fitted effect of over 20% in size
[14] = qHTS assay to identify small molecule antagonists of the estrogen receptor alpha (ER-alpha) signaling pathway using the BG1 cell line - cell viability counter screen (AID 743081);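 note: compound given together with 17beta-estradiol as the ER stimulus; series mostly up to about 70 µM; nearly all actives have a fitted effect of over 45% in size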
Aromatase (Homo sapiens) = Aromatase (Homo sapiens) (UniProt P11511); experiment: qHTS assay to identify aromatase inhibitors (AID 743083); note: series mostly up to about 70 µM; nearly all actives have a fitted effect of over 55% in size
[15] = qHTS assay to identify small molecule antagonists of the estrogen receptor alpha (ER-alpha) signaling pathway using the BG1 cell line (AID 743080; calls by dose curve; note: series mostly up to about 70 µM; nearly all actives have a fitted effect of over 25% in size)
Method in brief: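 Antagonist mode: compounds in DMSO were pinned onto BG1-Luc-4E2 cells alongside 17beta-estradiol agonist, incubated 21.5 h, and ERE-driven luciferase measured with ONE-Glo. Cytotoxicity was multiplexed using CellTiter-Fluor fluorescence.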

Measured: Potency

Chain of Estrogen receptor (Homo sapiens) (P03372 whole entry, looked up): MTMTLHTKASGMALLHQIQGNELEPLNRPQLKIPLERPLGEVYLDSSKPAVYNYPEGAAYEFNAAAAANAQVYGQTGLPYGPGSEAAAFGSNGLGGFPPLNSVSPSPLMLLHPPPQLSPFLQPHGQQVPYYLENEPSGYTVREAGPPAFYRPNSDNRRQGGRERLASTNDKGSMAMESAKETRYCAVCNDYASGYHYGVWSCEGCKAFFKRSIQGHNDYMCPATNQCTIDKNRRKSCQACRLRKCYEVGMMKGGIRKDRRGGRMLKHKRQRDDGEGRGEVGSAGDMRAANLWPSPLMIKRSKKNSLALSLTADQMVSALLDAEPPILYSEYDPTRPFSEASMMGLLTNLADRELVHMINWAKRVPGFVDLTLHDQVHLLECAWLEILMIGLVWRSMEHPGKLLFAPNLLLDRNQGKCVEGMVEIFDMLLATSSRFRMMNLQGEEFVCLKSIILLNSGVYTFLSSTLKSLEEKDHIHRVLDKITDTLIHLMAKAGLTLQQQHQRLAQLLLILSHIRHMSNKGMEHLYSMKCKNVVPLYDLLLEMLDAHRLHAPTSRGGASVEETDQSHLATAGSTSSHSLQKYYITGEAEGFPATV
Chain of Aromatase (Homo sapiens) (P11511 whole entry, looked up): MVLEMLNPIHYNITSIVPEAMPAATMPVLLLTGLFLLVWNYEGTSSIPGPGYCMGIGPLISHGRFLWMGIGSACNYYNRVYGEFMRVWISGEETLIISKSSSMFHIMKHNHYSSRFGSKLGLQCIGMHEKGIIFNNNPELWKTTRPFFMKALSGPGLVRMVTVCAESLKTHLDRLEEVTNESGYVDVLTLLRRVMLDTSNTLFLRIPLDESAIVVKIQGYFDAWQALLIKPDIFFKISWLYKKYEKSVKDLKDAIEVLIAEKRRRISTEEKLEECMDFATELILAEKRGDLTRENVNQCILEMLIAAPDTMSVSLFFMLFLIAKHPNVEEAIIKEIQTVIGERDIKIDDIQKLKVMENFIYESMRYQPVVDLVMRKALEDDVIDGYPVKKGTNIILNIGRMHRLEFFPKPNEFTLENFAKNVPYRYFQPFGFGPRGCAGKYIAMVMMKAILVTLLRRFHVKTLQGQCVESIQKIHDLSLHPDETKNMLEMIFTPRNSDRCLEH

C=CCOCC(O)CO (centres undefined)
not listed: [15]
inactive: all other assays above

CN(C)[C@@H]1C(=O)C(C(=O)NCN2CCCC2)=C(O)[C@@]2(O)C(=O)C3=C(O)c4c(O)cccc4[C@@](C)(O)C3C[C@@H]12 (some centres undefined)
not listed: [10] | [12] | [13] | [15]
inactive: all other assays above

FB(F)F
not listed: [8]
inactive: all other assays above

CC(C)C[C@@H](N)C(=O)O
not listed: [10] | [12] | [13] | [15]
inactive: all other assays above

Clc1cc(Cl)c(Cl)nc1Cl
not listed: [10] | [11] | [12] | [13] | [15]
inactive: all other assays above

CC1=C(C/C=C(\C)CCC[C@H](C)CCC[C@H](C)CCCC(C)C)C(=O)c2ccccc2C1=O
not listed: [10] | [11] | [12] | [13] | [15]
inactive: all other assays above

CNCCO
not listed: [10] | [12] | [13] | [15]
inactive: all other assays above

CO/N=C(\C(=O)N[C@@H]1C(=O)N2C(C(=O)O)=C(CSc3nc(=O)c(O)nn3C)CS[C@H]12)c1csc(N)n1
not listed: [8] | [13]
inactive: all other assays above

CN1[C@@H]2CC[C@H]1CC(OC(=O)C(O)c1ccccc1)C2 (some centres undefined)
not listed: [15]
inactive: all other assays above

CCCc1nn(C)c2c(=O)[nH]c(-c3cc(S(=O)(=O)N4CCN(C)CC4)ccc3OCC)nc12
not listed: [10] | [12] | [13] | [15]
inactive: all other assays above
